Activity calls are given as the source filed them.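 How the source made its calls, unless noted: active means hit in primary screen, with calcium signal over 5 SD above buffer well mean in both duplicates; inactive means the rest.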

One assay deals with TRPC4 (mouse), co-expressed with 5HT1a in HEK293. Put plainly: calcium flux potentiators in TRPC4/5HT1a cells, confirmation, counter-screen for TRPC4 potentiator project, cell-based, second counter screen, HEK293 TRPC4/5HT1a, Fluo-4 (AID 434979;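 active means signal rise over 3 SD above mean of control wells given weak agonist, in both repeats and first screen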). The settings on record: Fluo-4 calcium flux, at 10 µM; outcome: serotonin added at its EC20 dose unless noted; potentiation: hits give high values, serotonin added at its EC20 dose unless noted.
On to `C#CCN1C(=O)C2(C(C#N)=C(N)OC(C)=C2C(=O)OCc2ccccc2)c2ccccc21` (configuration not stated), for which the potentiation is 28.9% (active).
With `Cc1ccc(-c2nc(N(C)C3CCN(C)CC3)c3ccccc3n2)cc1`, the potentiation was 34.7% (active).
For `c1ccc2nc(OCCN3CC3)ccc2c1`, the potentiation was 16.5% (active).
On to `Cc1cc(OC(C)C(=O)NCc2ccncc2)c2c3c(c(=O)oc2c1)CCCC3` (configuration not stated), for which the result was inactive.
Consider `CCNCCNc1ccc([N+](=O)[O-])c2cccnc12`, for which the result was inactive.
As for `CN(C)CCn1cnc2ccccc21`, the potentiation was 19.9% (active).
As to `COC(=O)C(O)(c1ccc(NC(=S)NC(=O)c2ccc(Cl)cc2Cl)c(C)c1)C(F)(F)F` (configuration not stated), the potentiation was 24.2% (active).
Turning to `COc1ccc(C(=O)C2CN(C)CC2c2ccc(Cl)cc2)cc1` (configuration not stated), the outcome was inactive.
With `CC(Cc1ccccc1)NCC(=O)Nc1cc(N(C)C)nc2ccccc12` (configuration not stated), the result was inactive.
In the case of `Nc1c([N+](=O)[O-])cc(F)c(N2CCNCC2)c1Br`, the potentiation is 22.5% (active).
For `Oc1c(Br)cc(Br)cc1CN1CCN(Cc2ccccc2)CC1`, the potentiation is 20.2% [hits give high values] (active).
`CCNc1cc(N2CCNCC2)ccc1[N+](=O)[O-]`: the potentiation is 17.7% (active).
Turning to `CCn1ccnc1CN1CCCC(C(=O)c2cccc(C(F)(F)F)c2)C1` (configuration not stated), the outcome was inactive.
In the case of `CCc1ccc(OCCCN=C(C)c2c(O)n(C)c(=O)n(C)c2=O)cc1`, the potentiation was 13.7% [hits give high values] (active).
For the molecule `Cc1cccc(N=Cc2c(O)n(-c3ccccc3C)c(=O)[nH]c2=O)c1`, the potentiation is 32.1% [hits give high values] (active).

Tested on in another assay: not listed separately
Put plainly: calcium flux activation in mu-opioid HEK293 cells, confirmation, counter-screen for TRPC4 activator project, cell-based, HEK293 mu-opioid receptor line (AID 449723).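 Further: counter screen cells carry the mu-opioid receptor alone and lack TRPC4.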 The settings on record: Fluo-4 calcium fluorescence, at 10 µM; hits give high values. (In general: Calcium flux is commonly read through the fluorescence of an indicator in the cells.)
Regarding `Clc1ccc(OCC#CCN2CCCC2)cc1`, the outcome was inactive.
Same read-out and setting: under `CN(CCOc1ccc(C=C2C(=O)NC(=O)NC2=O)cc1)c1ccccn1` stands “inactive”; under `CCN1CC2C3CCC(C)(O3)C2C1` (configuration not stated), “inactive”; under `CC(C)CNc1c2c(nc3ccccc13)CCC2`, “inactive”.
As for `COC(=O)C1=C(c2cc3ccccc3s2)C[C@@H]2CC[C@H]1N2C(=O)NCCO`, the outcome was inactive.
Still for that read-out and setting: the same measure for `Cc1ccc(-c2cc(-c3ccccc3)cc(-c3ccccc3)[n+]2-c2ccccc2)cc1`: “inactive”; for `Nc1ccccc1-[n+]1c(-c2ccccc2)cc(-c2ccccc2)cc1-c1ccccc1`: “inactive”.
The same measure, in the same setting: the same measure for `Clc1ccc2c(c1)C(c1ccccc1Cl)=NCc1nnc(N3CCN(CCOc4ccccc4)CC3)n1-2`: “inactive”; for `Cc1ccccc1CN1CCNCC1`: “inactive”.
On to `CN1CCN(Cc2cc(=O)n3ccsc3n2)CC1`, for which the result was inactive.
Take `CCC1=Nc2cc(C(=O)N3CCC4(CC3)OCCO4)ccc2Sc2ccc(Br)cc21`: the outcome was inactive.
For the molecule `CCCCN1C(=O)NC(=O)C2(Cc3c(nc4c(C)cccn4c3=O)N3CCc4ccccc4C32)C1=O` (configuration not stated), the outcome was inactive.
On to `C=CCOC(=O)C1=C(C)OC(N)=C(C#N)[C@@]12C(=O)N(CC(N)=O)c1ccccc12`, for which the outcome was inactive.
Take `FC(F)(F)c1ccc(CN2CCNCC2)cc1`: the result was inactive.
For `Clc1ccc(N2CCNCC2)nn1`, the result was inactive.
Consider `O=[N+]([O-])c1ccc(N2CCNCC2)cc1N1CCCCCC1`, for which the outcome was inactive.
As to `C#CCN1C(=O)C2(C(C#N)=C(N)OC(C)=C2C(=O)OCc2ccccc2)c2ccccc21` (configuration not stated), the outcome was inactive.
Consider `Cc1ccc(-c2nc(N(C)C3CCN(C)CC3)c3ccccc3n2)cc1`, for which the outcome was inactive.
For `c1ccc2nc(OCCN3CC3)ccc2c1`, the result was inactive.
Same read-out and setting: under `Cc1cc(OC(C)C(=O)NCc2ccncc2)c2c3c(c(=O)oc2c1)CCCC3` (configuration not stated) stands “inactive”; under `CCNCCNc1ccc([N+](=O)[O-])c2cccnc12`, “inactive”; under `CN(C)CCn1cnc2ccccc21`, “inactive”.
On to `COC(=O)C(O)(c1ccc(NC(=S)NC(=O)c2ccc(Cl)cc2Cl)c(C)c1)C(F)(F)F` (configuration not stated), for which the result was inactive.
On to `COc1ccc(C(=O)C2CN(C)CC2c2ccc(Cl)cc2)cc1` (configuration not stated), for which the result was inactive.
For `CC(Cc1ccccc1)NCC(=O)Nc1cc(N(C)C)nc2ccccc12` (configuration not stated), the outcome was inactive.
Regarding `Nc1c([N+](=O)[O-])cc(F)c(N2CCNCC2)c1Br`, the result was inactive.
For `Oc1c(Br)cc(Br)cc1CN1CCN(Cc2ccccc2)CC1`, the result was inactive.
Still for that read-out and setting: under `CCNc1cc(N2CCNCC2)ccc1[N+](=O)[O-]` stands “inactive”; under `CCn1ccnc1CN1CCCC(C(=O)c2cccc(C(F)(F)F)c2)C1` (configuration not stated), “inactive”.
Same read-out and setting: under `CCc1ccc(OCCCN=C(C)c2c(O)n(C)c(=O)n(C)c2=O)cc1` stands “inactive”; under `Cc1cccc(N=Cc2c(O)n(-c3ccccc3C)c(=O)[nH]c2=O)c1`, “inactive”.

Tested on in a further assay: not listed separately
Put plainly: calcium flux enhancement in mu-opioid HEK293 cells, confirmation, counter-screen for TRPC4 allosteric potentiator project, cell-based, HEK293 mu-opioid receptor line (AID 449724;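 active means calcium signal rise more than 3 SD above the low-dose agonist control mean, in both duplicate plates and the primary screen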;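 further: HEK293 cells carrying mu-opioid receptor only with no TRPC4 channel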). Conditions: Fluo-4 calcium flux, at 10 µM; compound added before EC20 DAMGO stimulus unless noted.
As for `Clc1ccc(OCC#CCN2CCCC2)cc1`, the outcome was inactive.
As for `CN(CCOc1ccc(C=C2C(=O)NC(=O)NC2=O)cc1)c1ccccn1`, the outcome was “inactive [setting not given]”.
In the case of `CCN1CC2C3CCC(C)(O3)C2C1` (configuration not stated), the result was inactive.
Still for that read-out and setting: under `CC(C)CNc1c2c(nc3ccccc13)CCC2` stands “inactive”; under `COC(=O)C1=C(c2cc3ccccc3s2)C[C@@H]2CC[C@H]1N2C(=O)NCCO`, “inactive”; under `Cc1ccc(-c2cc(-c3ccccc3)cc(-c3ccccc3)[n+]2-c2ccccc2)cc1`, “inactive”.
Take `Nc1ccccc1-[n+]1c(-c2ccccc2)cc(-c2ccccc2)cc1-c1ccccc1`: the outcome was inactive.
With `Clc1ccc2c(c1)C(c1ccccc1Cl)=NCc1nnc(N3CCN(CCOc4ccccc4)CC3)n1-2`, the result was inactive.
As to `Cc1ccccc1CN1CCNCC1`, the outcome was “inactive [setting not given]”.
Same read-out and setting: the same measure for `CN1CCN(Cc2cc(=O)n3ccsc3n2)CC1`: “inactive”; for `CCC1=Nc2cc(C(=O)N3CCC4(CC3)OCCO4)ccc2Sc2ccc(Br)cc21`: “inactive [setting not given]”.
The same measure, in the same setting: the same measure for `CCCCN1C(=O)NC(=O)C2(Cc3c(nc4c(C)cccn4c3=O)N3CCc4ccccc4C32)C1=O` (configuration not stated): “inactive [setting not given]”; for `C=CCOC(=O)C1=C(C)OC(N)=C(C#N)[C@@]12C(=O)N(CC(N)=O)c1ccccc12`: “inactive”; for `FC(F)(F)c1ccc(CN2CCNCC2)cc1`: “inactive [setting not given]”.
The same measure, in the same setting: under `Clc1ccc(N2CCNCC2)nn1` stands “inactive”; under `O=[N+]([O-])c1ccc(N2CCNCC2)cc1N1CCCCCC1`, “inactive”.
With `C#CCN1C(=O)C2(C(C#N)=C(N)OC(C)=C2C(=O)OCc2ccccc2)c2ccccc21` (configuration not stated), the result was inactive.
`Cc1ccc(-c2nc(N(C)C3CCN(C)CC3)c3ccccc3n2)cc1`: the outcome was inactive.
On the same count and under the same terms, the same measure for `c1ccc2nc(OCCN3CC3)ccc2c1`: “inactive”.
With `Cc1cc(OC(C)C(=O)NCc2ccncc2)c2c3c(c(=O)oc2c1)CCCC3` (configuration not stated), the result was inactive.
In the case of `CCNCCNc1ccc([N+](=O)[O-])c2cccnc12`, the outcome was inactive.
Take `CN(C)CCn1cnc2ccccc21`: the outcome was inactive.
For `COC(=O)C(O)(c1ccc(NC(=S)NC(=O)c2ccc(Cl)cc2Cl)c(C)c1)C(F)(F)F` (configuration not stated), the outcome was inactive.
With `COc1ccc(C(=O)C2CN(C)CC2c2ccc(Cl)cc2)cc1` (configuration not stated), the outcome was inactive.
In the case of `CC(Cc1ccccc1)NCC(=O)Nc1cc(N(C)C)nc2ccccc12` (configuration not stated), the result was inactive.
For the molecule `Nc1c([N+](=O)[O-])cc(F)c(N2CCNCC2)c1Br`, the outcome was inactive.
Turning to `Oc1c(Br)cc(Br)cc1CN1CCN(Cc2ccccc2)CC1`, the outcome was “inactive [setting not given]”.
In the case of `CCNc1cc(N2CCNCC2)ccc1[N+](=O)[O-]`, the result was inactive.
`CCn1ccnc1CN1CCCC(C(=O)c2cccc(C(F)(F)F)c2)C1` (configuration not stated): the outcome was inactive.
Turning to `CCc1ccc(OCCCN=C(C)c2c(O)n(C)c(=O)n(C)c2=O)cc1`, the outcome was “inactive [setting not given]”.
As to `Cc1cccc(N=Cc2c(O)n(-c3ccccc3C)c(=O)[nH]c2=O)c1`, the outcome was “inactive [setting not given]”.

The values are drawn from PubChem BioAssay.
